This passage reports PXC50 results from ChEMBL document CHEMBL3988442, “University of Dundee, Small-Polar-MMV Screening Library” (2021).

For the test, the target named is T1, Methionyl-tRNA synthetase, putative (Leishmania donovani (strain BPK282A1)) (UniProt E9BF75).
T1 sequence (whole entry): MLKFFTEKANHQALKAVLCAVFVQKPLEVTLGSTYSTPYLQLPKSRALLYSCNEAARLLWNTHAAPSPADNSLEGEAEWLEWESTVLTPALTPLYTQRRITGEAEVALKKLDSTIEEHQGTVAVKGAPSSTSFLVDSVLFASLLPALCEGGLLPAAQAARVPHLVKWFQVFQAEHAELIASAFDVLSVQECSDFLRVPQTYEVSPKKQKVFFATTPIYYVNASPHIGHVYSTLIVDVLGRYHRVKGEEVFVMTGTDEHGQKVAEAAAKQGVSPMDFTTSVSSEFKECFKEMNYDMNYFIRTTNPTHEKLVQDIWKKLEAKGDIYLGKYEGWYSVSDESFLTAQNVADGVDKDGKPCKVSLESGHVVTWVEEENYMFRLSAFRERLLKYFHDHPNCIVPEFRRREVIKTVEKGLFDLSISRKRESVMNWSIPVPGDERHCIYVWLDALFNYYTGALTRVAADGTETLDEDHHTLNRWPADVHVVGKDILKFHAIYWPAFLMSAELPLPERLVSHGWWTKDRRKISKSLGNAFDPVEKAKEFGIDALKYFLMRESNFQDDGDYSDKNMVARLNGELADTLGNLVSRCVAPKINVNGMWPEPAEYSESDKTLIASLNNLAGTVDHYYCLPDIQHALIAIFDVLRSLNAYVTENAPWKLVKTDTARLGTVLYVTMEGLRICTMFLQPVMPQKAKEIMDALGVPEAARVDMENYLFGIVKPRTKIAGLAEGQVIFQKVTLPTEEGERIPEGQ
Put plainly: Leishmania donovani Methionine tRNA synthetase (LdMetRS):v7. Dose response assay. In kind it is functional. More on the design: conc 80 nM, time 150 minutes.

As to `CN1CCN(c2nc(NCCO)c3cnn(C)c3n2)CC1`, the PXC50 (MAX_EFFECT 6.165703276) was < 4.

In the case of `Cc1nc(NCCCN2CCC(O)CC2)c2c(-c3cccs3)csc2n1`, the PXC50 by setting is: (MAX_EFFECT 4.325699746) < 4; (MAX_EFFECT 7.808564232) < 4.

In the case of `Cc1cc2c(N3CCCC3)nc(-c3cccnc3)nc2s1`, the PXC50 by setting is: (MAX_EFFECT 8.196721311) < 4; (MAX_EFFECT 10.16042781) < 4.

`CN(C)C(=O)c1ccc2ccc(N3CCN(CC4CC4)CC3)n2c1`: the PXC50 is < 4 (MAX_EFFECT 43.08390023) and < 4 (MAX_EFFECT 51.58878505).

Regarding `Cc1nc(N(C)CC(=O)Nc2cc(C)on2)c2c3c(sc2n1)CCC3`, the PXC50 runs as follows: (MAX_EFFECT 9.844559585) < 4; (MAX_EFFECT 10.63829787) < 4.

As for `Nc1nc(-c2ccccc2)cn1NC(=O)Nc1ccccc1F`, where the note is “MAX_EFFECT 18.14814815”, the PXC50 is < 4.

Turning to `O=C(NCC1CCCCC1)c1cc(=O)c2cc(F)cc(O)c2o1`, the PXC50 reads like this: (MAX_EFFECT 5.56621881) < 4; (MAX_EFFECT 11.64274322) < 4.

As for `CCn1cc(-c2cc(C(F)(F)F)nc(NC3CCCC3)n2)c(C)n1`, the PXC50 by setting is: (MAX_EFFECT 6.788511749) < 4; (MAX_EFFECT 7.571801567) < 4.

As for `CC(C)C[C@H](N)COc1ccccc1-c1ccccn1`, the PXC50 was < 4 (MAX_EFFECT 10.44776119) and < 4 (MAX_EFFECT 11.38716356).

On to `Cc1nc(N(C)CC(=O)NC2CC2)c2c3c(sc2n1)CCC3`, for which the PXC50 reads like this: (MAX_EFFECT 3.703703704) < 4; (MAX_EFFECT 5.866666667) < 4.

With `Cc1nc(N2CCC(CCN3CCCC3)CC2)c2ccsc2n1`, the PXC50 by setting is: (MAX_EFFECT 38.29787234) < 4; (MAX_EFFECT 38.86010363) < 4.

With `Cc1c(C(=O)NC2CCCC2)ccc2ccc(N3CCN(S(C)(=O)=O)CC3)n12`, the PXC50 by setting is: (MAX_EFFECT 3.645833333) < 4; (MAX_EFFECT 10.0877193) < 4.

With `CC(C)C[C@H]1COc2ccccc2C(c2ccccc2)=N1`, the PXC50 by setting is: (MAX_EFFECT 7.8891258) < 4; (MAX_EFFECT 10.97308489) < 4.

`Cc1cc2c(N3CCOCC3)nc(-c3cccnc3)nc2s1`: the PXC50 by setting is: (MAX_EFFECT 2.18579235) < 4; (MAX_EFFECT 5.347593583) < 4.

In the case of `CCc1nc(NCCCN(C)C)c2c3c(sc2n1)CCC3`, the PXC50 reads like this: (MAX_EFFECT 11.05527638) < 4; (MAX_EFFECT 11.54791155) < 4.

For the molecule `COCc1nc(N(C)CC(=O)N(C)C)c2c(-c3ccccc3)csc2n1`, the PXC50 is < 4 (MAX_EFFECT 3.778337531) and < 4 (MAX_EFFECT 3.816793893).

Take `Cc1nc(N2CCN(CCO)CC2)c2c(-c3cccs3)csc2n1`: the PXC50 was < 4 (MAX_EFFECT 9.693877551) and < 4 (MAX_EFFECT 12.37373737).

Take `Cc1sc2nc(-c3cccs3)nc(NCCN3CCOCC3)c2c1C`: the PXC50 is < 4 (MAX_EFFECT 8.542713568) and < 4 (MAX_EFFECT 8.5995086).

On to `Cn1ccnc1CN1CCC(F)(F)C2(CCN(c3cnccn3)C2)C1` (stereo not drawn), for which the PXC50 (MAX_EFFECT 2.816901408) was < 4 and the PXC50 (MAX_EFFECT 9.074074074) is < 4.

For `CCN1CCN(c2nc(-c3cccnc3)nc3sc(C)cc23)CC1`, the PXC50 (MAX_EFFECT 2.18579235) was < 4 and the PXC50 (MAX_EFFECT -3.20855615) was < 4.

With `CS(=O)(=O)N1CCN(c2ccc3ccc(C(=O)N4CCCC4)cn23)CC1`, the PXC50 is 4.86 (BOTTOM 0.156945579, HILLSLOPE 1.857683392, MAX_EFFECT 58.30188679, TOP 61.51792395) and 4.95 (BOTTOM 4.583304472, HILLSLOPE 3.359740299, MAX_EFFECT 56.16438356, TOP 53.05051886).

As for `Nc1cc(O)c(Cl)cc1Cl`, the PXC50 (MAX_EFFECT 7.034220532) is < 3 and the PXC50 (MAX_EFFECT 11.44708423) was < 3.

On to `CS(=O)(=O)N1CCN(c2ccc3ccc(C(=O)NCC4CCCO4)cn23)CC1` (stereo not drawn), for which the PXC50 is 4.63 (BOTTOM -3.857720999, HILLSLOPE 1.705839216, MAX_EFFECT 57.40402194, TOP 63.01150798) and 4.86 (BOTTOM -4.829130924, HILLSLOPE 1.927262902, MAX_EFFECT 52.15311005, TOP 54.22060795).

Regarding `Cc1nc(N2CC[C@@H](O)C2)c2c(-c3cccs3)csc2n1`, the PXC50 by setting is: (MAX_EFFECT -2.07253886) < 4; (MAX_EFFECT -3.723404255) < 4.

In the case of `Cc1nc(N2CCN(c3ncccn3)CC2)c2c3c(sc2n1)CCC3`, the PXC50 was < 4 (MAX_EFFECT 14.75409836) and < 4 (MAX_EFFECT 18.71657754).

Turning to `Cc1nc(N2CCN(c3cnccn3)CC2)c2c3c(sc2n1)CCCC3`, the PXC50 reads like this: (MAX_EFFECT 22.45989305) < 4; (MAX_EFFECT 25.13661202) < 4.

For `CC(C)C[C@H](N)C(=O)Nc1cccnc1Oc1ccc(Cl)cc1`, the PXC50 runs as follows: (MAX_EFFECT 2.186878728) < 4; (MAX_EFFECT 7.568807339) < 4.

Consider `Nc1noc2ccc(-c3cnc4ccc(NCCN5CCC(F)(F)CC5)nn34)cc12`, for which the PXC50 (MAX_EFFECT 10.96491228) is < 4 and the PXC50 (MAX_EFFECT 13.23155216) was < 4.

Regarding `Fc1ccc(Nc2nc(-c3ccccn3)cs2)cc1`, the PXC50 was < 4 (MAX_EFFECT 22.79069767) and < 4 (MAX_EFFECT 23.07692308).

In the case of `O=C(c1c[nH]cn1)N1CCC(F)(F)C2(CCN(c3cnccn3)C2)C1` (stereo not drawn), the PXC50 runs as follows: (MAX_EFFECT 1.584507042) < 4; (MAX_EFFECT 3.800475059) < 4.
